Laboratory results published in PubChem BioAssay AID588335 (The Scripps Research Institute Molecular Screening Center, 2011).
The campaign covered roughly 360,000 compounds. About 4,500 (1.2%) were called active. Rule as the data show it: active = inhibition above about 30%; inactive = the rest. This excerpt belongs to a sample that is enriched for actives.

Experiment: GDH-TPI coupling enzyme inhibitors, primary screen, artefact control for M. tuberculosis FBA inhibitor project, biochemical, absorbance, full deck (AID 588335);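 also: 0% = DMSO wells and 100% = wells lacking the enzyme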
Settings: GDH-TPI coupled enzyme counterscreen, NADH absorbance; at 4.8 µM; hits give high values
With `O=C(N/N=C/c1ccc2c(c1)OCO2)c1ccc(Cn2cc([N+](=O)[O-])cn2)o1` the inhibition was 43.3% (active).
With `COc1ccc(/C=N\NC(=O)c2sc(N)nc2C)cc1OC` the inhibition was 40.4% (active).
With `CC(C)(C)c1ccc(S(=O)(=O)NC(=O)C2(C)CCN2C(=O)CC2CC2)cc1` (stereo not given) the inhibition was 0.89% (inactive).
In the case of `CC1(C)CC(=O)c2sc(N)nc2C1`, the inhibition is reported as 20.2% (inactive).
For `O=c1c2ccccc2nc2n1C(CSCc1ccccc1)CS2` (stereo not given), the inhibition was 2.03% (inactive).
For `COc1ccc(-c2cc(=O)oc3cc(OCC(=O)N[C@@H](Cc4c[nH]c5ccccc45)C(=O)O)ccc23)cc1`, the inhibition was 32.4% (active).
With `O=c1cc(N2CCCCC2)c(-c2ccccc2)nn1Cc1cccc(F)c1` the inhibition was 10.7% (inactive).
With `Cn1c(SCC(=O)N2CCOCC2)nnc1-c1ccc(NC(=O)c2ccccc2F)cc1` the inhibition was 0% (inactive).
For `CC1(C)CC(O)C(CCC(O)c2ccccc2)C(C)(C)N1` (stereo not given), the inhibition was 11.8% (inactive).
In the case of `C/C(=N\NC(=O)c1ccc(NS(=O)(=O)c2cccs2)cc1)c1ccc2ccccc2c1`, the inhibition is reported as 32.1% (active).
For `CCc1ccc2c(c1)cc(CN(C(=S)Nc1ccccc1Cl)C1CC1)c1nnnn12`, the inhibition was 3.4% (inactive).
With `O=C(Nc1nnc(S(=O)(=O)N2CCCCCC2)s1)c1cccc(Br)c1` the inhibition was 16.8% (inactive).
For `COc1cccc(C(=O)Nc2nnc(S(=O)(=O)N3CCCCC3)s2)c1`, the inhibition was 40.7% (active).
For `CC(c1ccco1)N(C(=O)c1ccc(S(=O)(=O)N2CCCCC2)cc1)c1ccccn1` (stereo not given), the inhibition was 3.73% (inactive).
In the case of `Cn1cccc1/C=N/NC(=O)c1ccc(OC(F)(F)C(F)F)cc1`, the inhibition is reported as 35.9% (active).
In the case of `CN(C)c1ccc(Nc2c3c4c(cccc4n(C)c2=O)C(=O)c2ccccc2-3)cc1`, the inhibition is reported as 5.68% (inactive).
With `COc1ccccc1NC(=O)CSc1nc2sc3c(c2c(=O)n1-c1ccccc1)CCN(C)C3` the inhibition was 33.1% (active).
With `CCN(CC)c1ccc(NC(=O)CCc2nnc3ccc(N4CCCCC4)nn23)c(C)c1` the inhibition was 13.9% (inactive).
For `CCc1nnc(NC(=O)c2ccco2)s1`, the inhibition was 15.9% (inactive).
With `Cc1csc(=O)n1CC(=O)Nc1ccc(S(C)(=O)=O)cc1` the inhibition was -3.52% (inactive).
For `CCOC(=O)c1sc(/N=C/Nc2nc(C)c(C(=O)OCC)s2)nc1C`, the inhibition was 0.95% (inactive).
With `O=C(Nc1ccc(OCC(=O)N2CCOCC2)cc1)c1cc(F)c(F)cc1Cl` the inhibition was 6.18% (inactive).
With `O=C(N/C(=C\c1ccc(O)cc1)C(=O)N1CCCCC1)c1ccccc1` the inhibition was 9.79% (inactive).
With `Cc1cc(C)c2c(-c3ccc(F)cc3)c(C#N)c(=O)n(C)c2n1` the inhibition was 12.6% (inactive).
For `O=c1c(Cl)c(NCc2ccc(F)cc2Cl)cnn1C12CC3CC(CC(C3)C1)C2`, the inhibition was -9.45% (inactive).
In the case of `Cc1ccc(NC(=O)/C(=C/c2ccc([N+](=O)[O-])cc2)NC(=O)c2ccccc2)cc1`, the inhibition is reported as 49.4% (active).
With `COc1cc(NC(=O)C2=CC(c3ccc(C)cc3)=NS(=O)(=O)N2C)cc(OC)c1OC` the inhibition was 27.7% (inactive).
With `CCCN(c1ccc(C)cc1)c1nc(=O)c2cccnc2s1` the inhibition was 8.86% (inactive).
In the case of `CSCC[C@H](NC(=O)OC(C)(C)C)C(=O)N/N=C/c1cc2ccc(C)cc2nc1Cl`, the inhibition is reported as 14.8% (inactive).
In the case of `O=C(NC1CC1)C1=C[C@H](c2coc3ccccc3c2=O)C[C@H](OCCCCO)O1`, the inhibition is reported as 1.68% (inactive).
In the case of `COc1ccc(N)cc1NC(=O)CN1CCOCC1`, the inhibition is reported as -1.77% (inactive).
For `Cc1cc(-c2n[nH]c(=S)n2/N=C/C(Br)=C/c2ccccc2)n[nH]1`, the inhibition was 7.17% (inactive).
In the case of `CCOC(=O)/C=c1\s/c(=C\c2ccccc2OC)c(=O)n1CC(=O)N1CCOCC1`, the inhibition is reported as 33.3% (active).
For `CCOc1ccc(NC(=O)CN(C)CC(=O)NC(C)c2ccccc2)cc1OCC` (stereo not given), the inhibition was 11% (inactive).
In the case of `COc1cc(OC)c(C(=O)NNC(=O)c2ccc(NS(=O)(=O)c3cccs3)cc2)cc1OC`, the inhibition is reported as 12.8% (inactive).
In the case of `COC(=O)C1(C)CC1(c1ccccc1)c1ccccc1` (stereo not given), the inhibition is reported as 4.61% (inactive).
For `CC1(C(=O)Nc2cccc(Oc3ccccc3)c2)CCN1Cc1ccccc1Cl` (stereo not given), the inhibition was 11.5% (inactive).
In the case of `CN(CCO)c1ccc(/C=N/Nc2nncc3ccccc23)cc1`, the inhibition is reported as 15.2% (inactive).
For `CCN(CC)c1ccc(/C=N/Nc2nc(C)cc(=O)[nH]2)cc1`, the inhibition was 37.7% (active).
With `O=C(CN1CCN(S(=O)(=O)c2cc(Cl)ccc2Cl)CC1)c1ccc(O)c(O)c1` the inhibition was 18.1% (inactive).
In the case of `CC(C)(C)NC(=O)CSc1nnc(NC(=O)CCc2ccccc2)s1`, the inhibition is reported as 4.27% (inactive).
For `Cc1c(-c2nn(C)c(=O)c3ccccc23)oc2ccc(F)cc2c1=O`, the inhibition was 18% (inactive).
In the case of `Cc1cc(C)cc(OCC(=O)NNC(=O)c2cc3ccccc3oc2=O)c1`, the inhibition is reported as 11.9% (inactive).
In the case of `CCc1ccc(C(=O)C(C)OC(=O)CN2C(=O)NC3(CCCC3)C2=O)cc1` (stereo not given), the inhibition is reported as 6.99% (inactive).
For `Cc1ccc(-c2cc(C(=O)NN)n[nH]2)o1`, the inhibition was -4.43% (inactive).
For `Cc1cc(=O)oc2c3c(cc(OCC(=O)NCCC(=O)N[C@@H](C)C(=O)O)c12)OC(C)(C)CC3`, the inhibition was 15.1% (inactive).
In the case of `C1=C(N2CCOCC2)/C(=C/c2nc3ccccc3[nH]2)CC1`, the inhibition is reported as 34.8% (active).
For `CN(CC(O)COc1ccc(S(=O)(=O)N2CCOCC2)cc1Cl)C1CCCCC1` (stereo not given), the inhibition was -2.47% (inactive).
With `NC(=O)C1CCN(C(=O)c2cc(S(=O)(=O)N3CCN(c4ccccc4)CC3)ccc2Cl)CC1` the inhibition was 0% (inactive).
With `CN(C)C(=O)CCc1ccc2c3c([nH]c2c1)[C@]1(C)[C@@H](C(=O)N2CCOCC2)C[C@H](CC(=O)NCCc2ccccn2)C(=O)N1CC3` the inhibition was 3.64% (inactive).
In the case of `Cc1ccc(OCC(=O)NCCCNC(=O)c2cccnc2)cc1C`, the inhibition is reported as -5.28% (inactive).
For `CN(C)c1ccc(/C=N/NC(=O)c2ccc(Cn3cc(Br)cn3)o2)cc1`, the inhibition was 30.7% (active).
For `Nc1nnn(CC(=O)N/N=C/c2ccccc2)n1`, the inhibition was 10.1% (inactive).
With `Cc1[nH]c(=O)c(C(=O)/C=C/c2ccccc2)c2c1CCCC2` the inhibition was 12.9% (inactive).
For `COc1ccc(C(=O)N/N=C2\CCS(=O)(=O)c3ccc(F)cc32)cc1OC`, the inhibition was 32.9% (active).
With `COc1cc2nc(CN(C)Cc3ccc(F)cc3)[nH]c(=O)c2cc1OC` the inhibition was -3.88% (inactive).
With `O=c1c2sccc2nc(SCc2cc(=O)n3ccccc3n2)n1-c1ccc(Br)cc1` the inhibition was 32.1% (active).
With `COc1cc(-c2n[nH]c(=S)n2Cc2ccccc2)cc(OC)c1OC` the inhibition was 3.29% (inactive).
With `Cc1ccc(/C=N/NC(=O)Cn2ccc(C(F)(F)F)n2)o1` the inhibition was 7.37% (inactive).
In the case of `O=C(C[C@H]1C[C@H]2c3cc(NS(=O)(=O)c4ccc(F)cc4)ccc3O[C@H]2[C@H](CO)O1)NCc1cc(F)ccc1F`, the inhibition is reported as -2.37% (inactive).
With `COc1ccccc1CN1CCN(C(=O)Cc2ccccc2)CC1` the inhibition was 6.8% (inactive).
For `Cc1ccc2oc(=O)c3cnn(CC(=O)N(Cc4ccco4)C4CCCCC4)c3c2c1`, the inhibition was 0% (inactive).
For `COc1ccc(Br)cc1CN(C)CC(=O)Nc1cc(Cl)cc(Cl)c1`, the inhibition was -4.49% (inactive).
In the case of `COc1ccc(NC(=O)C2=CC(c3ccc(OC)c(OC)c3)=NS(=O)(=O)N2C)cc1`, the inhibition is reported as 32.7% (active).
For `CCc1nnc(NS(=O)(=O)c2ccc(NC(=S)NC(=O)/C=C/c3cccs3)cc2)s1`, the inhibition was 32.2% (active).
With `Nc1ccccc1-c1nc2ccncc2[nH]1` the inhibition was 17.8% (inactive).
In the case of `Nc1nc(NCCCN2CCOCC2)nc(Nc2ccccc2)c1[N+](=O)[O-]`, the inhibition is reported as 28.5% (inactive).
In the case of `COc1ccc(C#Cc2c(-c3ccc(OC)cc3)oc3ccc(-c4ccc5c(c4)OCO5)cc23)cc1`, the inhibition is reported as 5.83% (inactive).
With `COC(=O)C(C(=O)Nc1cccc(C)n1)C1CCCCCC1` (stereo not given) the inhibition was 14.9% (inactive).
For `Cn1c(=O)cc(OCC(=O)N2CCN(c3ccccc3F)CC2)c2ccccc21`, the inhibition was 2.59% (inactive).
With `C=CCn1c(=NC(=O)c2cccs2)sc2cc(NC(C)=O)ccc21` the inhibition was 31.8% (active).
For `CCOC(=O)Cn1c(=O)n(Cc2ccc(OC)cc2)c(=O)c2cccnc21`, the inhibition was 5% (inactive).
With `Cc1ccc(OCCCC(=O)Nc2ccc(N3CCOCC3)cc2)cc1` the inhibition was -5.32% (inactive).
For `O=C(N/C(=C\c1ccc([N+](=O)[O-])cc1)C(=O)N1CCOCC1)c1cccc(Br)c1`, the inhibition was 28.7% (inactive).
In the case of `COc1cccc(NC(=O)CCc2nnc3ccc(N4CCC(C)CC4)nn23)c1`, the inhibition is reported as 3.45% (inactive).
With `O=C(COC(=O)/C=C/c1ccc2c(c1)OCO2)NC1CCS(=O)(=O)C1` (stereo not given) the inhibition was 23.7% (inactive).
For `CCOC(=O)c1sc(-c2cccc([N+](=O)[O-])c2)cc1N`, the inhibition was 5.1% (inactive).
In the case of `O=C(Nc1sc2c(c1-c1nc3ccccc3[nH]1)CCCC2)C1CC1`, the inhibition is reported as 12.9% (inactive).
For `Cc1cccc(S(=O)(=O)N(C)C[C@H]2OCc3cnnn3CCCC(=O)N([C@@H](C)CO)C[C@H]2C)c1`, the inhibition was -13.4% (inactive).
For `COc1ccc(OC)c(-n2cc3c(=O)n(C)c(=O)n(C)c3c2)c1`, the inhibition was 17.5% (inactive).
In the case of `CS(=O)(=O)N1CCCC(C(=O)N2CCOCC2)C1` (stereo not given), the inhibition is reported as 5.31% (inactive).
In the case of `COCCNC(=S)N/N=C/c1c(C)[nH]c2ccccc12`, the inhibition is reported as 31% (active).
With `COc1cc(/C=N/NC(=O)Nc2ccccc2)ccc1OCCOc1ccccc1C` the inhibition was 18.8% (inactive).
With `COc1ccc(/C=N/OCc2ccccc2C#N)c(OC)c1` the inhibition was -3.57% (inactive).
For `O=C(NCC1CCCO1)/C(=C/c1ccc(Cl)cc1)NC(=O)c1ccccc1` (stereo not given), the inhibition was 0% (inactive).
In the case of `O=C(/C=C/c1ccc2c(c1)OCCO2)c1ccc(O)cc1`, the inhibition is reported as 37.5% (active).
For `COc1ccc(OC)c(NC(=O)C2(C)CCN2C(=O)Cc2ccccc2)c1` (stereo not given), the inhibition was 7.08% (inactive).
For `CCc1nnc(NC(=O)CCC(=O)N2CCN(c3cc(C)ccc3C)CC2)s1`, the inhibition was -2.21% (inactive).
In the case of `Cc1c(C(=O)NC2CCCCC2)oc2ccccc12`, the inhibition is reported as 5.98% (inactive).
With `CC(C)[C@H](NC(=O)c1ccccc1F)C(=O)Nc1cccc(S(=O)(=O)N2CCOCC2)c1` the inhibition was -3.11% (inactive).
For `CCOc1ccccc1-c1cc(C(=O)N/N=C(\C)c2cccnc2)c2ccccc2n1`, the inhibition was 19.2% (inactive).
In the case of `CC(C(=O)NC1CCCCC1)N1C(=O)c2cccc3cccc1c23` (stereo not given), the inhibition is reported as 8.59% (inactive).
For `CCCN(CC(=O)NC(=O)NC1CCCCC1)CC(=O)Nc1cc(Cl)ccc1Cl`, the inhibition was -7.58% (inactive).
For `CCc1nnc(NC(=O)/C=C/c2ccc(C)o2)s1`, the inhibition was 40.7% (active).
For `C=CCSC(CC)(CC)C(N)=O`, the inhibition was 3.59% (inactive).
